# Tested on: PXR:RXRa (NR concentration 270 nM, RXRa partner concentration 90 nM)
# Experiment: PBM binding z-score (relative to random genomic background probes); higher = stronger binding; sequences stand for … in GC…GCGATTGACAGCGTAGAATGAAGG
# In short: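 Binding buffer was PBS pH 7.4 with 2% milk, 0.02% Triton X-100, 1 mM DTT, 0.2 mg/mL BSA and 0.4 mg/ml salmon testes DNA. In it, ligand-free nuclear receptor dimers were incubated 1 h on custom Agilent 4×180K protein-binding microarrays carrying double-stranded probes. Antibodies against each partner (one per run) detected binding, and z-scores were calculated against random background probes after regression normalization of scanned fluorescence.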
row,Sequence,PBM binding z-score
1,TGTCAAAGTTCAAAGGTAATGTAAGTATCCACAC,5.65
2,GCTTGTAGATCTAGGTTAAGAAAGACTAAGCTAA,-0.4
3,TCTAGTTGGTCACGGAGGTCACATACGACGGGTA,4.38
4,TGAATGAGGTTAAAGATCAGCGAACGTGGCGTCG,1.89
5,TCTTGTACATCAATAGAGGTTAAGAAAGTGCGCT,2.94
6,GGAACGCGGGCAAGTTGATAGCAGAGTTTGATGG,-0.588
7,AGTCAAAGTTCAGGACGAGGTAACGGAAAGCACG,2.66
8,ACAGACAGGTGAGAGAAGGTAACTCAGCTGGACG,-0.372
9,TCATATAGGTAAATGCTAGGGGAAAGTCCGATCT,0.434
10,CCTTACGGGTCACTCCAGGTTATTGCATCGGAGT,5.46
11,GCAGACAGGAGAAACGCAGGTAACTCAGGGTGGC,-0.694
12,CCGAGTACGTTATGGGGCATTCAGGCAACGGTGA,-0.602
13,TCGAGTAGGCTAGTCGGGGCATTCAGCCAACATA,-0.462
14,CCAGACAGGTGAAAGGTAACTCAGTCTGGTACGC,0.838
15,CTCGAAAGGTCGGTTGAGGTGAGGATACGGATAA,3.06
16,TTACCAAGGTGAAGGTAGTTGATCCCTCTGTAGA,0.456
17,CCGACCGGGGCATAAGGTTACCATAAGCCAGCCC,0.533
18,CATACAGGGTCAGCTCGGCCAGAGTAGGGACGGC,2.02
19,ACTTGTTGGTCAGCTGAGGTCACACACAATTCGG,5.63
20,CCTGCTAGGTAATGGTCAGCTAATCTACAGTATG,-0.534

row,Sequence,PBM binding z-score
1,CGTCCAGGGTCATAGGAGGTCAGTGAAGACAGAT,6.84
2,CCTTACGGTTCACTCCAGGTTATAGCATCGGAGT,3.53
3,AGTCAGAGTTCAGGACGAGGTAACGTAAAGCACG,3.45
4,TCAGACAGGCGAAGGTAACTCAGGTACGCAGTCG,0.167
5,CGCCCAAGGTCAGAGAGGTCAGTGAATGCCGAGT,5.86
6,GCATATAGGTAATACAAAGTGAAAGTCCGATTGT,-0.28
7,CGAACTAGATCATCCAGGACAGTGAATACATTGA,-0.222
8,CTACCAAGGTGAACAAGGTGGTTGATTACTATTC,0.111
9,ACATACGGGTCAACGAGGTTATAGCACGCGTATA,5.01
10,CGTCCAAGGTCAAGGTCAGTAAAAGAGACTCGAA,4.72
11,GCGACTGGGGCATCAGCAGGTAACCATAACTTAA,-0.194
12,ATATGTAGATTAGCTGGGGTCATTCAGACTAGGC,5.46
13,ACTAGTTGGTCAGCTGAGGTCCCACACAATTCGG,0.0973
14,AGAGTGAGGTTATACGTAGATCAGGGAAGAAAGT,1.39
15,GCTAGCAGGCCATTTGGGGCACTCAATGACGGGC,-0.594
16,GCTAGTTGGTCAGGAAAAGGTCACACACCGGTCG,4.97
17,CCGACTGGGGCATAAGGTTACCACAAGCCAGCCC,0.223
18,ACTAGTTGGTCAGCAGAGGTCACACACAATTCGG,5.73
19,TCTTGTAGATCAAAGGTTAAAAAAGCCGAAGCCT,2.17
20,CCGACTGGTGCATAAGGTTACCATAAGCCAGCCC,0.475

# — the supplement of paper PMC6555819
